Measurements as given in PubChem BioAssay AID1029 (Sanford-Burnham Center for Chemical Genomics, 2008).
Hit rate of the full screen: of about 110,000 compounds, about 80 (0.07%) were called active.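 The calls were made as follows: active = inhibition above the mean of the plate negative controls plus 5 SD (cut at about 13% in these data); inactive = the rest.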 This excerpt belongs to a sample that is enriched for actives.

Assay: blockers of IgG-bead uptake by macrophages – imaging, J774A.1 cells, IgG beads, primary screen (AID 1029);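 also: phagocytic index as fraction of beads internalized from green versus red external bead signal; plate controls were DMSO negative control for no effect and cytochalasin-D positive control for full effect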
Details: J774A.1 macrophage IgG-bead phagocytosis, at 5 µM, hits give high values

Compound	inhibition
COc1cc(/C=N/O)ccc1OCc1ccc([N+](=O)[O-])cc1	0.55% (inactive)
COc1ccc(NC(C(=O)Nc2cccc(C(C)=O)c2)c2ccccc2)cc1 (stereo not given)	-15.7% (inactive)
CC1=C[C@H]2Cc3cc(C)cc(C)c3S(=O)(=O)[C@@H]2C=C1	-2.51% (inactive)
C=CCn1c(CCNC(=O)c2cccs2)n[nH]c1=S	-0.81% (inactive)
CCOC(=O)CNC(=O)/C=C/c1c(Cl)cccc1Cl	-2.32% (inactive)
CCOC(=O)C1=C(C)NC(=S)NC1c1cccs1 (stereo not given)	-4.52% (inactive)
COc1cc(CCC(=O)OCC(=O)Nc2cccc(S(N)(=O)=O)c2)cc(OC)c1OC	-3.93% (inactive)
O=C(/C=C/c1cnc2ccccc2n1)NC1CCCCCC1	-9.71% (inactive)
Cn1cnc(C(F)(F)F)c1-c1ccc([N+](=O)[O-])cc1	-12.1% (inactive)
CC(=O)Nc1ccc(/C(C)=N/NC(=O)CN(c2ccccc2Br)S(C)(=O)=O)cc1	-1.53% (inactive)
Cc1[nH]n(-c2ccccc2)c(=O)c1/C=N/NC(=O)c1ccoc1C	3.58% (inactive)
CCCOc1ccc(NC(=O)C2OC3OC(C)(C)OC3C3OC(C)(C)OC23)cc1 (stereo not given)	-11.4% (inactive)
O=C(O)c1cccc(N2C(=O)Nc3ccccc3N2O)c1	-9.86% (inactive)
CN(C)C(CNC(=O)c1ccc(S(=O)(=O)NCc2ccco2)cc1)c1ccccc1 (stereo not given)	-2.95% (inactive)
O=C(CN1CCSCC1)N/N=C/c1ccc(F)cc1	-0.8% (inactive)
Cc1ccc(Sc2ccncc2S(N)(=O)=O)cc1	-3.16% (inactive)
Nc1nc(NC(=O)/C=C/c2ccccc2)nn1-c1ccccc1	-0.41% (inactive)
Cc1cccc(NC(=S)N(CCN(C)C)C(C)c2ccco2)c1 (stereo not given)	-6.2% (inactive)
CC(OC(=O)c1ccccc1N1C(=O)C2C3CCC(C3)C2C1=O)C(=O)c1ccccc1 (stereo not given)	-1.86% (inactive)
COCCNc1cc(NCCOC)c([N+](=O)[O-])cc1[N+](=O)[O-]	-0.9% (inactive)
